Where “and” joins values, the source holds several entries; their conditions need not be identical. Identical values can stand only once. Measured potencies and affinities stand elsewhere.

The first assay deals with Klebsiella pneumoniae. Particulars: Concentration 32 ug.mL-1; ASSAY_TEST Inhibition of Bacterial Growth; detection method Absorption (OD600); MEDIA CAMHB; plate type 384well; NBS; CORNING #3640; time 18 hr.
Regarding `CN(C)c1nc(N)c(C#N)c(-c2ccccc2)c1C#N`, the Inhibition (commonly the change of the read-out against control, counted positive when it falls) was -2.21%.

As to `C#CCNC(=O)c1cc2cc(OCCCC3CCN(Cc4ccccc4)CC3)ccc2[nH]1`, the Inhibition turned out to be 4.92%.

Regarding `CSC1=NC(=Cc2cn(C)c3ccccc23)C(=O)N1C`, the Inhibition was -7.62%.

Consider `CCOC(=O)/C(=C\c1ccccc1)C(=O)c1ccccc1`, for which the Inhibition is reported as -3.55%.

With `CN(C)c1nc(Cl)c(C#N)c(-c2ccccc2)c1C#N`, the Inhibition amounted to 5.58%.

Regarding `Cc1nc(Nc2ccccc2)c2cnn(-c3ccccc3)c2n1`, the Inhibition was 17.53%.

As for `COc1ccc(C2c3c(nc4c(c3N)CCCC4)Oc3ccc4ccccc4c32)cc1` (centres undefined), the Inhibition amounted to 8.01%.

On to `CC(=O)Nc1nc(Cl)c(C#N)c(-c2ccccc2)c1C#N`, for which the Inhibition was found to be 7.97%.

Turning to `C#CCN(C)c1nc(OC)c(C#N)cc1C#N`, the Inhibition came to 1.2%.

As to `O=C(O)C(=Cc1ccccc1)NC(=O)c1ccccc1`, the Inhibition came to 27.9%.

On to `CC(C)CC(C)NNC(=O)c1cc2ccccc2[nH]1` (centres undefined), for which the Inhibition is -2.7%.

As for `N#CC1(Br)C(=NBr)Oc2c(ccc3ccccc23)C1c1ccccc1[N+](=O)[O-]` (centres undefined), the Inhibition is listed as 24.4%.

Regarding `Cn1c(C(=O)O)cc2cc(OCCCC3CCN(Cc4ccccc4)CC3)ccc21`, the Inhibition came out at 12.92%.

For the molecule `Cn1cc(C=O)c2ccccc21`, the Inhibition came to 2.25%.

Regarding `C#CCN(C)Cc1cc2cc(O)ccc2n1C.Cl`, the Inhibition is given as 13.12%.

In the case of `COC1=C(C#N)C(c2ccccc2)C(C=O)=C(Cl)N1` (centres undefined), the Inhibition was determined as 16.25%.

With `NNC(=O)c1c[nH]c2ccc(OCc3ccccc3)cc12`, the Inhibition was 3.4%.

As to `CN(C)c1ccc(C(=NNC(=O)c2cc3ccccc3[nH]2)c2ccc(N(C)C)cc2)cc1`, the Inhibition is -1.36%.

For the molecule `CCCCNNC(=O)c1cc2ccccc2[nH]1`, the Inhibition is on record as -6.75%.

As for `COc1ccccc1-c1c(C#N)c(=O)oc2c1ccc1ccccc12`, the Inhibition is reported as 11.02%.

`Nc1c2c(nc3ccc([N+](=O)[O-])cc13)CCCC2`: the Inhibition is listed as 16.59%.

With `O=C(O)/C(=C\c1ccccc1)NC(=O)c1ccccc1`, the Inhibition was determined as 17.85%.

As to `Cl.ClCCCC1CCNCC1`, the Inhibition is recorded as 10.49%.

For `COc1ccc2cc(C3C(C(C)=O)=C(C)Oc4nc5c(c(N)c43)CCCCC5)c(Cl)nc2c1` (centres undefined), the Inhibition came out at 0.78%.

Turning to `COc1cccc(C2c3c(ccc4ccccc34)OC(=NBr)C2(Br)C#N)c1` (centres undefined), the Inhibition was determined as 33.1%.

For the molecule `N#C/C(=C\c1ccccc1)C(=O)c1ccccc1`, the Inhibition is 5.05%.

As for `COc1ccc2cc(C=O)c(Cl)nc2c1`, the Inhibition amounted to 1.14%.

On to `CCOC(=O)/C(C#N)=C\c1ccc(C)cc1`, for which the Inhibition amounted to 18.72%.

Regarding `CC/C(C)=N/NC(=O)Cc1c[nH]c2ccccc12`, the Inhibition worked out at 0.18%.

`N#CC1=C(N)Oc2c(ccc3ccccc23)C1c1cccc([N+](=O)[O-])c1` (centres undefined): the Inhibition is on record as 11.95%.

With `CCOC(=O)C1=C(C)Oc2nc3c(c(N)c2C1c1nccn1C)CCC3` (centres undefined), the Inhibition was 4.43%.

`N#Cc1cc(C#N)c(N2CCC(O)CC2)nc1N`: the Inhibition was -4.97%.

As for `Nc1c2c(nc3c1C(c1ccc([N+](=O)[O-])cc1)c1c(ccc4ccccc14)O3)CCCC2` (centres undefined), the Inhibition amounted to 9.13%.

Consider `CCOC(=O)N/N=C/c1ccccc1`, for which the Inhibition is given as 8.83%.

Consider `Cn1cc(/C=C2\NC(=S)NC2=O)c2ccccc21`, for which the Inhibition is 6.37%.

For the molecule `Cc1nc(Nc2ccccc2)c2c(C)nn(-c3ccccc3)c2n1`, the Inhibition was -3.39%.

With `N#CC1=C(Cl)Oc2c(ccc3ccccc23)C1c1ccccc1` (centres undefined), the Inhibition is recorded as 10.59%.

For `N#Cc1ccc(Br)cc1N`, the Inhibition was 26.43%.

Consider `CC1=NC(=Cc2ccccc2)C(=O)S1`, for which the Inhibition is on record as 11%.

The next assay deals with Candida albicans. The following applies: 32 ug/mL.
In the case of `CN(C)c1nc(N)c(C#N)c(-c2ccccc2)c1C#N`, the Inhibition was 0.74%.

For the molecule `C#CCNC(=O)c1cc2cc(OCCCC3CCN(Cc4ccccc4)CC3)ccc2[nH]1`, the Inhibition stood at 1.71%.

Consider `CSC1=NC(=Cc2cn(C)c3ccccc23)C(=O)N1C`, for which the Inhibition turned out to be 1.89%.

Take `CCOC(=O)/C(=C\c1ccccc1)C(=O)c1ccccc1`: the Inhibition worked out at 3.73%.

For `CN(C)c1nc(Cl)c(C#N)c(-c2ccccc2)c1C#N`, the Inhibition came out at 3.09%.

`Cc1nc(Nc2ccccc2)c2cnn(-c3ccccc3)c2n1`: the Inhibition was found to be 0.68%.

`COc1ccc(C2c3c(nc4c(c3N)CCCC4)Oc3ccc4ccccc4c32)cc1` (centres undefined): the Inhibition came to 0.67%.

Regarding `CC(=O)Nc1nc(Cl)c(C#N)c(-c2ccccc2)c1C#N`, the Inhibition was 1.84%.

`C#CCN(C)c1nc(OC)c(C#N)cc1C#N`: the Inhibition was 2.65%.

As to `O=C(O)C(=Cc1ccccc1)NC(=O)c1ccccc1`, the Inhibition came out at 0.44%.

Regarding `CC(C)CC(C)NNC(=O)c1cc2ccccc2[nH]1` (centres undefined), the Inhibition was -0.37%.

Consider `N#CC1(Br)C(=NBr)Oc2c(ccc3ccccc23)C1c1ccccc1[N+](=O)[O-]` (centres undefined), for which the Inhibition is 25%.

Take `Cn1c(C(=O)O)cc2cc(OCCCC3CCN(Cc4ccccc4)CC3)ccc21`: the Inhibition stood at 6.79%.

With `Cn1cc(C=O)c2ccccc21`, the Inhibition is 1.53%.

`C#CCN(C)Cc1cc2cc(O)ccc2n1C.Cl`: the Inhibition turned out to be 2.77%.

For `COC1=C(C#N)C(c2ccccc2)C(C=O)=C(Cl)N1` (centres undefined), the Inhibition worked out at 4.19%.

Regarding `NNC(=O)c1c[nH]c2ccc(OCc3ccccc3)cc12`, the Inhibition is 1.23%.

For `CN(C)c1ccc(C(=NNC(=O)c2cc3ccccc3[nH]2)c2ccc(N(C)C)cc2)cc1`, the Inhibition was -0.9%.

For `CCCCNNC(=O)c1cc2ccccc2[nH]1`, the Inhibition was -0.51%.

As to `COc1ccccc1-c1c(C#N)c(=O)oc2c1ccc1ccccc12`, the Inhibition came to 9.28%.

Take `Nc1c2c(nc3ccc([N+](=O)[O-])cc13)CCCC2`: the Inhibition was found to be 2.09%.

Consider `O=C(O)/C(=C\c1ccccc1)NC(=O)c1ccccc1`, for which the Inhibition is 1.39%.

Consider `Cl.ClCCCC1CCNCC1`, for which the Inhibition was 0.27%.

Turning to `COc1ccc2cc(C3C(C(C)=O)=C(C)Oc4nc5c(c(N)c43)CCCCC5)c(Cl)nc2c1` (centres undefined), the Inhibition is 3.71%.

`COc1cccc(C2c3c(ccc4ccccc34)OC(=NBr)C2(Br)C#N)c1` (centres undefined): the Inhibition amounted to 26.4%.

Regarding `N#C/C(=C\c1ccccc1)C(=O)c1ccccc1`, the Inhibition was 4.89%.

Turning to `COc1ccc2cc(C=O)c(Cl)nc2c1`, the Inhibition amounted to 6.08%.

Regarding `CCOC(=O)/C(C#N)=C\c1ccc(C)cc1`, the Inhibition was found to be 1.42%.

With `CC/C(C)=N/NC(=O)Cc1c[nH]c2ccccc12`, the Inhibition is -0.57%.

For `N#CC1=C(N)Oc2c(ccc3ccccc23)C1c1cccc([N+](=O)[O-])c1` (centres undefined), the Inhibition was 2.35%.

In the case of `CCOC(=O)C1=C(C)Oc2nc3c(c(N)c2C1c1nccn1C)CCC3` (centres undefined), the Inhibition is -1.64%.

On to `N#Cc1cc(C#N)c(N2CCC(O)CC2)nc1N`, for which the Inhibition came out at 1.52%.

In the case of `Nc1c2c(nc3c1C(c1ccc([N+](=O)[O-])cc1)c1c(ccc4ccccc14)O3)CCCC2` (centres undefined), the Inhibition is 1.59%.

Take `CCOC(=O)N/N=C/c1ccccc1`: the Inhibition turned out to be 4.9%.

`Cn1cc(/C=C2\NC(=S)NC2=O)c2ccccc21`: the Inhibition was -0.01%.

Turning to `Cc1nc(Nc2ccccc2)c2c(C)nn(-c3ccccc3)c2n1`, the Inhibition was -2.39%.

With `N#CC1=C(Cl)Oc2c(ccc3ccccc23)C1c1ccccc1` (centres undefined), the Inhibition came to 4.15%.

As to `N#Cc1c(-c2cccc([N+](=O)[O-])c2)c2ccc3ccccc3c2oc1=O`, the Inhibition was 4.25% and -0.04% and 3.33%.

In the case of `N#Cc1ccc(Br)cc1N`, the Inhibition came out at 18%.

For `CC1=NC(=Cc2ccccc2)C(=O)S1`, the Inhibition stood at 0.37%.

Values taken from ChEMBL document CHEMBL4513135, “CO-ADD screening of IQOG CSIS (Spain) compounds”.
